Compound activity as filed in PubChem.
DT40 TDP1 CPT – growth inhibition of DT40 Tdp1-/-;hTDP1 cells with camptothecin (screen for TDP1 inhibitors); chicken DT40 Tdp1-/-;hTDP1 cells + 20 nM CPT, ATP luminescence, 48 h; Potency, µM (doses to about 46.2 µM), most hits filed as inhibitors; hit rate 12% among 420,000; AID 686979; further: nearly all actives have a fitted effect of over 55% in size
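Chicken DT40 Tdp1-/- cells stably complemented with human TDP1 were seeded at 400 cells/well in medium containing 20 nM camptothecin, exposed to pin-transferred compounds, and grown at 37 °C for at least 48 hr. Viability was read as ATP luminescence.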
TDP1 block – TDP1 (human) enzyme inhibition; Q9NUW8; recombinant TDP1, AlphaScreen DNA substrate cleavage; Potency, µM (top dose mostly 130 µM), usual class: inhibitors; hit rate 0.28% among 350,000; AID 485290; further: nearly all actives have a fitted effect of over 40% in size
Target sequence (Q9NUW8 whole entry, looked up): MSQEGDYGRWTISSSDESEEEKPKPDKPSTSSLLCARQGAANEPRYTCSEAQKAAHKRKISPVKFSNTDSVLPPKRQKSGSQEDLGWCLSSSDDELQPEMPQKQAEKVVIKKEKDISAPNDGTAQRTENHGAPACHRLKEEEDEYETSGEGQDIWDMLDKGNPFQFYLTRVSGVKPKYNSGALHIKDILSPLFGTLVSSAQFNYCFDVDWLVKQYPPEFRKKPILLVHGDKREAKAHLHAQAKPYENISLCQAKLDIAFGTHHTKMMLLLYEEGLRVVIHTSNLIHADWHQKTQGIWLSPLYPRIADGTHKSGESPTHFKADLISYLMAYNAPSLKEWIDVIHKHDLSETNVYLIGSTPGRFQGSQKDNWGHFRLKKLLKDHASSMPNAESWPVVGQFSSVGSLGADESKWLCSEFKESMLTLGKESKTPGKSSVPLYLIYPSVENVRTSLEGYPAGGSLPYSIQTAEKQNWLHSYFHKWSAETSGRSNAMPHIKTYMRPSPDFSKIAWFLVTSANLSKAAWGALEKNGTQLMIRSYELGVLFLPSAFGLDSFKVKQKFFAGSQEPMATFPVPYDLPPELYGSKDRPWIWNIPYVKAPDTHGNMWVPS
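Recombinant human Tdp1 (E. coli-expressed, 1 nM final) preincubated with compounds 15 min at room temperature, then 5'-biotin/3'-phosphotyrosine-FITC DNA substrate (15 nM final) added for 5 min. AlphaScreen beads (10 ug/ml final) added 10 min; cleavage lowers signal.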
TGFb inhibitor – inhibitors of TGF-b signaling. HepG2 CAGA-GFP TGF-b/SMAD3 reporter, GFP fluorescence, 18 h; TGF-beta stimulated, 500 pg/mL final. Potency, µM (highest dose often 46.1 µM), hits mostly inhibitors. hit rate 1.2% among 410,000. AID 588855; further: nearly all actives have a fitted effect of over 65% in size
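Per well, imaged GFP fluorescence of HEPG2 CAGA-GFP cells gives the signal; cells get compound, then TGF-beta (500 pg/mL final), 18 h at 37 degrees C; %Activity versus -TGF-beta and +DMSO controls.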
HepG2 viability – HepG2 cytotoxicity, counter-screen for TGF-b inhibitors | HepG2 CAGA-GFP viability, ATP luminescence, 18 h | Potency, µM (titrated, usually from 46.1 µM), hits mostly cytotoxic | hit rate 0.76% among 410,000
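CellTiter-Glo luminescence gave cytotoxicity after 18 hours at 37 degrees C. The cells were HepG2 CAGA-GFP in 1% FBS DMEM, stimulated with 500 pg/mL TGF-beta after compound addition. %Activity was normalised to no-cell wells (complete cell-killing) and DMSO (no toxicity), and curves were fitted and classified.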
TDP1 cell noCPT – qHTS for Inhibitors of human tyrosyl-DNA phosphodiesterase 1 (TDP1): qHTS in cells in absence of CPT; hit rate 15% among 420,000; DT40 Tdp1-/- hTDP1 cells, no CPT, ATP luminescence, 48 h; Potency, µM (titrated, usually from 46.2 µM), actives largely listed as inhibitors; further: nearly all actives have a fitted effect of over 55% in size
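Stably hTDP1-transfected Tdp1-null chicken DT40 cells were treated with library compounds minus camptothecin and grown for at least 48 hr at 37 °C, after which cellular ATP was quantified by luminescence.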
IL-1B inflam inh – inhibitors of inflammasome signaling (IL-1 beta secretion); THP-1 LPS/ATP IL-1B secretion, AlphaLISA, 16 h; active compounds read low; activity change, % at 57.5 µM; hit rate 4.7% among 360,000; AID 743279; in the data active means activity change below about -50%; inconclusive means mostly about -30% to -49%
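THP-1 cells pretreated 1 hr with compounds (up to 57.5 uM final), then stimulated with LPS (250 ng/mL final) plus ATP (1.25 mM final); secreted IL-1B measured by AlphaLISA after 16 hr, decreased signal indicating inhibition.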
A number is an active result; n = inactive; u = inconclusive; x = no result given; [ ] = another dose, or the depositor's remark. The list is not random: actives were taken first. Their share in the collection is about 18%. Unless noted, the call rests on the fitted dose curve; in most records, active means well fitted curve in the direction sought with a large enough effect; inconclusive means small, poorly fitted or top-dose-only effect, or another doubt; inactive means no such curve, though single readings can be large; an effect the other way counts as inactive or inconclusive.

SMILES	DT40 TDP1 CPT	TDP1 block	TGFb inhibitor	HepG2 viability	TDP1 cell noCPT	IL-1B inflam inh
COc1cccc(-c2nc3nc(C)cc(C)n3c2NCc2ccccc2)c1	u	x	x	x	11.6µM	n
CN(C)CCN(Cc1ccccc1)S(=O)(=O)c1ccc(-c2cc(C(F)(F)F)on2)s1	15µM	n	n	n	12µM	x
CS(=O)(=O)Cc1cc(Sc2ccccc2)nc(-c2ccncc2)n1	n	n	n	n	n	n
Cc1ccc(-n2[nH]c(C)c(/C=N/Nc3ccc([N+](=O)[O-])cc3[N+](=O)[O-])c2=O)cc1C	u	n	u	n	21µM	n
COc1cc2nc(N(C)C)nc(N)c2cc1OC	u	n	u	n	26µM	n
Cc1ccc(-c2cccc(-c3cc(=O)oc4ccc(C(C)(C)C)cc34)c2)cc1	u	n	n	n	23.1µM	n
CC1CCCN(C(=O)C2CCN(S(=O)(=O)c3ccccc3)CC2)C1 (configuration not stated)	n	n	n	n	n	n
COc1ccc(OC)c(S(=O)(=O)Nc2cccc3c(O)cccc23)c1	21µM	x	n	n	u	n
Cn1c(=O)[nH]c(=O)c2[nH]c(N(Cc3ccccc3)Cc3ccccc3)nc21	u	n	11µM	13µM	15µM	n
O=C(Cc1ccc(NC2=NC3CS(=O)(=O)CC3S2)cc1)N1CCN(c2ccc(F)cc2)CC1 (configuration not stated)	n	x	n	n	n	n
Cc1ccccc1C(=O)OCC(=O)N(C)c1c(N)n(Cc2ccccc2)c(=O)[nH]c1=O	n	n	n	n	n	n
Cc1nc(SCc2ccccc2F)c2oc3ccccc3c2n1	n	x	n	n	13µM	n
CC(C)OCCCn1c(SCC(N)=O)nc2c(sc3ccccc32)c1=O	21µM	n	n	n	u	x
Cc1cc(C)cc(NC(=O)NCCn2nnc3cc(S(=O)(=O)N(C)C)ccc32)c1	u	n	n	n	n	x
Cc1ccc(S(=O)(=O)Oc2ccccc2-c2ccccc2)cc1	16µM	x	n	n	13µM	n
CCOC(=O)c1sc(NC(=O)CSc2nc3c(c(=O)n2-c2ccc(F)cc2)SCC3)c(C(=O)OCC)c1C	x	n	x	x	x	x
Cc1ccc(NC(=O)CN(C)C(=O)CSc2ccccc2F)cc1	n	n	n	n	n	n
Cc1ccc(C)c(NC(=O)CSc2ccc3nc(-c4ccccc4)cn3n2)c1	u	n	n	n	u	x
COC(=O)[C@@H]1CCCN1Cc1ccc2c(c1)CN(Cc1nccs1)CCO2	n	x	x	x	n	x
Fc1ccc(-c2nc3ccc(Br)cn3c2Cc2cccc(Cl)c2)cc1	u	x	u	n	u	n
Cc1ccc2cc(CN(CCN3CCOCC3)Cc3nnnn3Cc3ccco3)c(=O)[nH]c2c1C	u	n	n	n	n	n
Cc1ccc(CS(=O)(=O)c2cn(CC(=O)N(C)c3ccccc3)c3ccccc23)cc1	u	n	n	n	u	x
COc1ccc(C(C)=O)cc1COc1cccnc1[N+](=O)[O-]	u	x	n	n	16.4µM	n
CCCOc1ccc(C2c3c(oc4ccc(F)cc4c3=O)C(=O)N2CCc2ccc(OC)cc2)cc1 (configuration not stated)	n	n	n	n	n	x
Cc1ccc(Nc2c(F)cccc2Cl)c(CC(=O)O)c1	n	x	x	x	n	x
SMILES	DT40 TDP1 CPT	TDP1 block	TGFb inhibitor	HepG2 viability	TDP1 cell noCPT	IL-1B inflam inh
O=C(NC(=S)Nc1ccc2c(c1)OCCO2)c1ccccc1	u	n	n	n	14.1µM	n
O=C1C(=O)N(Cc2ccc(Cl)c(Cl)c2)c2ccccc21	2.7µM	x	x	x	1.9µM	x
CC(C)NC(=O)c1ccc(NC(=O)N2CCCCc3ccccc32)cc1	n	n	n	n	u	x
COC(=O)[C@@]12CCCCN1[C@H](c1ccc(-c3cc(C(C)=O)cs3)cc1)[C@H]1C(=O)N(C)C(=O)[C@H]12	5.17µM	n	n	n	3.66µM	n
CSc1cccc(NC(=O)c2cc(S(=O)(=O)N3CCc4ccccc43)cn2C)c1	14.6µM	x	n	n	25.9µM	n
COc1ccc(NC(=O)CNC(=O)Cn2cnc3sc(C)c(C)c3c2=O)cc1OC	n	n	n	n	n	n
COc1ccc(C2CC=C(C(C)=O)CN2S(=O)(=O)c2ccc(C)cc2)cc1 (configuration not stated)	u	x	n	n	23.1µM	n
Cn1c(=O)c2cc(NC(=O)CC(C)(C)C)ccc2n1-c1ccccc1F	u	x	n	n	23µM	n
Cc1ccc(-n2ncc(C(=O)N3CCC(c4ccccc4)C3)c2C2CCN(C(=O)OC(C)(C)C)CC2)cc1 (configuration not stated)	15µM	n	n	n	23µM	x
CCN1CCN(CCCOc2ccc(-c3ccccc3)cc2)CC1	u	n	n	n	u	-56
C=CCn1c(C)cc(C(=O)CSc2nc3ccccc3c(=O)[nH]2)c1C	16.4µM	n	n	n	20.6µM	n
COc1ccc(C(C)=O)cc1COc1ccccc1[N+](=O)[O-]	n	n	n	n	n	n
N=c1ccn(Cc2c(Cl)cccc2Cl)cc1	1.3µM	n	n	n	0.65µM	n
O=C(Nc1nnc(-c2cc(Cl)ccc2Cl)o1)c1ccco1	u	x	n	n	16µM	n
Cn1nc([N+](=O)[O-])nc1Sc1cccc2cccnc12	6.5µM	n	u	n	21µM	n
Cc1cc(C)n(CC(C)NCc2cn[nH]c2-c2ccc(C)c(C)c2)n1 (configuration not stated)	n	n	n	n	n	n
O=C(Nc1cccc(F)c1)c1ccc(-n2cncn2)c2ccoc12	n	x	n	n	n	n
COc1cc(=O)n2c(c1C(=O)NC(C)c1ccco1)CCN(C(=O)c1ccccc1SC)CC2 (configuration not stated)	n	x	x	x	n	x
O=C(CCC1CCCN(C(=O)c2ccc3cc[nH]c3c2)C1)NCc1ccc(F)c(F)c1 (configuration not stated)	u	n	n	n	n	n
C[C@]12CCC3c4ccc(OC(=O)c5ccccc5)cc4CCC3C1CCC2=O (some centres not stated)	n	n	x	x	n	x
CC(C)(C)OC(=O)CC[C@@H](C(=O)NCCCCCCCCCCC(=O)N1CCN(C(=O)OC(C)(C)C)CC1)n1cc(CCCCCNC(=O)OC(C)(C)C)nn1	5.8µM	n	n	n	4.1µM	n
Cc1cccc(C)c1NC(=O)CN(C)C(=O)C1=COCCO1	n	n	n	n	n	n
CC(C)N(Cc1nc(-c2ccc(Cl)cc2)no1)C(=O)c1ccco1	u	n	u	n	23µM	x
c1cnc2c(c1)ccc1cccnc12	3.7µM	n	u	n	3.7µM	n
COC(=O)c1ccc(/C=C/C(=O)c2ccc(OC)cc2)cc1	u	n	n	n	16µM	u
